High-throughput results: PubChem, Buhrlage Lab, Dana-Farber Cancer Institute and Novartis Institutes for BioMedical Research (Cambridge, Mass)
Only some compounds are listed: those with a hit (about 7% of all), similar ones and a draw of the others.
USP30 inh: human USP30 deubiquitinase inhibition; purified USP30, Ub-rhodamine cleavage fluorescence; inhibition, % at 25 µM; 47,000 compounds, 5.3% hits; AID 1645860
Target sequence (Q70CQ3 whole entry, looked up): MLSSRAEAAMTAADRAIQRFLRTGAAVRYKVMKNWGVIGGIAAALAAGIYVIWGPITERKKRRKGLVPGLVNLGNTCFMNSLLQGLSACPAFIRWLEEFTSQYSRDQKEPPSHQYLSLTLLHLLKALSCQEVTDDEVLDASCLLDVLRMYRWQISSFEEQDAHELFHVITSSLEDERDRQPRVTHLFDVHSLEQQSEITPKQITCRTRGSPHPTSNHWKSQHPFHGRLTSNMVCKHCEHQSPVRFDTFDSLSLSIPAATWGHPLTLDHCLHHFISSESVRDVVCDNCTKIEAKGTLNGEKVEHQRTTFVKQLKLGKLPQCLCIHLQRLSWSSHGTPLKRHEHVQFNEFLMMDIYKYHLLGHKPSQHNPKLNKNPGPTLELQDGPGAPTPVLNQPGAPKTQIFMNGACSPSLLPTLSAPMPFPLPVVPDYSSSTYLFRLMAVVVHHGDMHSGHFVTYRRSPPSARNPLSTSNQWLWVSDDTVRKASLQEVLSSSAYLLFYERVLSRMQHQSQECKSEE
USP28 block: inhibitors of human USP28 deubiquitinase. 47,000 compounds, 3% hits. purified USP28, Ub-rhodamine cleavage fluorescence, 30 min. inhibition, % at 25 µM. Q96RU2
Numbers stand for hits; . = inactive. No stated cut-off is given here; in the data, active means inhibition above about 30%; inactive means the rest.

SMILES	USP30 inh	USP28 block
Cc1ccc(/C=C2/NC(=O)[C@@H]3Cc4ccccc4CN3C2=O)cc1	.	.
CCc1ccc(NC(=O)C2Nc3ccccc3S(=O)(=O)N2)cc1 (stereo not given)	46	.
CNC(=O)NC1CCCN(c2cc(N3CCCC3)ncn2)C1 (stereo not given)	.	.
CC(=O)c1cccc(NC(=O)CNC(=O)c2cc3ccccc3o2)c1	.	.
CCOC(=O)c1ccc(NC(=O)C[n+]2cc(-c3ccc(C)cc3)n3c2CCC3)cc1	31.9	.
COc1cccc(CNC(=O)CC(c2ccc(F)cc2)n2cccc2)c1 (stereo not given)	.	.
CCN1C(=O)SC(C(O)c2ccc(Cl)c([N+](=O)[O-])c2)C1=O (stereo not given)	.	.
COc1ccccc1NS(=O)(=O)c1ccc2oc(SCC(=O)c3ccccc3)nc2c1	.	64.4
O=C(CSc1nc(-c2ccccc2)c2ccccc2n1)NCc1ccc(C(=O)O)cc1	31.9	.
COc1ccc(-c2nn(-c3ccccc3)cc2C(=O)Nc2ccc(N3CCOCC3)cc2)cc1	.	.
CC(C)c1nc2sc3c(NCc4ccccn4)ncnc3c2c2c1CCC2	.	.
Cc1nc(-c2ccc(F)cc2)sc1C(=O)N1CCOC(C)(C(N)=O)C1 (stereo not given)	.	.
COCCN1CC2(CCN(Cc3ccccc3)CC2)COc2ccccc2S1(=O)=O	.	.
O=C(c1cccc(=O)[nH]1)N1CCC[C@@]2(C[C@@H](Oc3cccc(F)c3)CO2)C1	.	.
CCc1nc2ccccc2c(C(=O)OCc2ccc(Cl)cc2)c1C	.	.
O=C(NCC1CCCO1)c1cc2c(cn1)[nH]c1ccccc12 (stereo not given)	.	34
Cc1ccccc1OCCN1C(=O)C2CN(C(N)=O)CCN2C1=O (stereo not given)	31	.
CC(C)NS(=O)(=O)c1ccc(C(=O)Nc2ccc(-c3nc4ccccc4o3)cc2)cc1	.	.
O=C(CC(c1ccc(F)cc1)n1cccc1)Nc1ccc(Cl)cc1 (stereo not given)	.	.
O=C(NCc1ccc(Cl)cc1)NCc1nnnn1-c1ccccc1	.	.
Cn1c(NC(=O)c2ccccc2F)c(-c2ccc3c(c2)OCO3)c(=O)c2ccccc21	.	.
CCc1nc2c(NC(=O)Nc3cccc(C(=O)OC)c3)cccn2n1	.	50
CCCc1nc2sc3c(NCCc4ccc(OC)c(OC)c4)ncnc3c2c2c1CCC2	.	67.1
O=C(CCn1cccn1)N1CCCC(c2[nH]c3ccccc3c2-c2ccncc2)C1 (stereo not given)	.	.
CC(=O)Nc1cccc(NC(=O)Cn2ccc3cc(Br)ccc32)c1	53.5	62.0
SMILES	USP30 inh	USP28 block
OCc1ccccc1-c1cnc2sc(NCC3CC3)nn12	.	.
CN1C(=O)CO[C@H](c2ccc(NC(=O)c3ccccc3)cc2)[C@H]1CO	.	.
COc1ccc(OCC(O)CNC(=O)Nc2ccc(F)cc2)cc1 (stereo not given)	.	.
Cc1noc(C2CN(C(=O)c3cc(-c4ccc(F)cc4)nn3C)C2)n1	.	.
O=S(=O)(c1ccc(Cl)cc1)c1nc(N2CCOCC2)sc1Cl	.	.
COc1ccc(N(C(=O)CCCC(=O)Nc2ccccn2)C(C(=O)NC2CCCCC2)c2ccc(Cl)cc2)c(OC)c1 (stereo not given)	.	.
COc1cccc(C(=O)Nc2ccc(-n3cnnn3)cc2)c1	50.6	.
Cc1ccc(-c2nc(Cn3cccc3C(=O)N3CCOCC3)no2)cc1	.	.
Cn1c(O)c(C2=Nc3ccccc3SC(c3ccc(O)cc3)C2)c(=O)n(C)c1=O (stereo not given)	.	.
Cc1ccccc1Cn1c(=O)sc2ccccc2c1=O	.	.
Cc1ccc(C(=O)Nc2nccnc2C(=O)NCC2CCCO2)cc1 (stereo not given)	.	.
Cc1cc(C(=O)Nc2nnc(CSc3ccccc3)o2)no1	.	.
Cc1ccc(S(=O)(=O)N2CCOCC2)cc1-c1nnc(-c2ccccc2)o1	.	.
O=C(CSc1nnc(-c2cnccn2)s1)c1ccc(Cl)cc1	.	.
O=C(COc1ccc(N2CC(C(=O)NCc3ccccc3)CC2=O)cc1)Nc1ccc(F)cc1 (stereo not given)	58	.
CC1(C)CC[C@]2(C(=O)O)CC[C@]3(C)C(=CCC4[C@@]5(C)CC[C@H](O)[C@@](C)(CO)C5CC[C@]43C)[C@@H]2C1 (stereo not given in full)	84	82
COc1ccc(C(=O)c2c[nH]cc2-c2ccc(C)cc2)cc1OC	.	.
COc1ccccc1Oc1nc(-c2ccccc2)cc(C)c1S(C)(=O)=O	.	37
Cc1ccc(C(=O)NCC2(c3ccccc3)CCCC2)cn1	.	.
CC(C)c1cc(C(=O)N2CCCC2c2ccccc2F)no1 (stereo not given)	.	.
Cc1nc(NCc2ccccc2F)ncc1C(=O)NCc1ccc2c(c1)OCO2	.	.
O=C(NCc1ccccc1)c1cncc(NS(=O)(=O)c2ccc(F)cc2)c1	.	.
CCc1nc(-c2cccc(NC(=O)C3CC(=O)N(c4ccccc4)C3)c2)no1 (stereo not given)	.	.
CCc1ccc(NC(=O)N2CC[C@@H]3CN(C)S(=O)(=O)[C@@H]3CC2)cc1	.	.
CCN[C@H]1C[C@@H](c2ccccc2)OC2(CCN(Cc3cn(C)nc3C)CC2)C1	.	.
SMILES	USP30 inh	USP28 block
Cc1ccc(S(=O)(=O)c2cnc3ccccc3c2N2CCCCCC2)cc1C	.	.
Cc1ccc(NC(=O)CCc2nnc3c(=O)n(-c4cc(C)cc(C)c4)ccn23)cc1	42.6	.
CC(=O)Nc1ccc(S(=O)(=O)Nc2cccc(S(=O)(=O)N3CCOCC3)c2)cc1	.	.
CCOC(=O)c1ccc(NC(=O)C[n+]2cc(-c3ccc(Cl)cc3)n3c2CCC3)cc1	51.4	34.8
Cc1cc(C(=O)COC(=O)c2ccc(C(C)(C)C)cc2)c(C)n1Cc1ccc2c(c1)OCO2	.	.
O=C(CSc1nc(-c2ccccc2)c2ccccc2n1)NCc1ccc2c(c1)OCO2	.	.
Cc1ccc(NC(=O)Cn2c(-n3nc(C)cc3C)nc3c(c2=O)CCC3)cc1	.	.
Cc1cc(C)c(C)c(Oc2coc3cc(O)ccc3c2=O)c1	.	34
O=C(CSc1nc(=O)n(Cc2ccncc2)c2c1CCC2)NCCc1ccccc1	.	.
CCOc1ccc(CC(=O)Nc2ccc(-c3cn4cccnc4n3)cc2)cc1	.	43.8
CCN(CC)C(=O)Cn1c([C@H]2CCCO2)cc2cccnc21	.	.
COC(=O)CSc1nc2ccccc2c(=O)n1Cc1ccco1	.	.
Cc1nc(-c2noc(-c3ccncc3)n2)cn1CC(=O)N1CCN(c2ccc(F)cc2)CC1	62	.
O=C(O)CC1(CC(=O)NCc2ccc(C(F)(F)F)cc2)CCCCC1	32	.
N#Cc1cccc(C(=O)N2CCc3nc4ccccc4n3CC2)c1	.	.
O=C(c1ccc(Cl)cc1)c1c[nH]cc1-c1c(F)cccc1Cl	54	.
Cn1cccc1C(=O)NC[C@H]1OC[C@@H]2CCN(Cc3ccco3)C[C@@H]21	.	.
Cc1cc(C(=O)NCC2CCCO2)c2cccc(C)c2n1 (stereo not given)	.	.
